Here are results for eight molecules from PubChem BioAssay (NCI).

Structures are written as SMILES. Compounds without any hit were thinned out: in the full panel of roughly 83,000, 20% have a hit.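 96-well plates, one dose, 48 hours. Percent growth reported; active if below 10.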 Unmarked numbers belong to inactive results. Active and inactive are the calls of the source.

Common to all, as to test: NCI-60 one-dose screen, 48 h (100 = growth as untreated, 0 = no growth, -100 = all killed)
Common to all, as to conditions: 10 µM unless noted

Assay [1] deals with SK-MEL-2 melanoma.
For assay [2], the system named is EKVX NSCLC.
The test system of assay [3] is SN12C renal.
Assay [4] relates to UO-31 renal.
In assay [5] the test system is TK-10 renal.
Assay [6] relates to ACHN renal.
Assay [7] relates to CAKI-1 renal.
Assay [8] concerns CCRF-CEM leukemia.
The subject of assay [9] is MOLT-4 leukemia.
The subject of assay [10] is SR leukemia.
Assay [11] deals with RPMI-8226 leukemia.
The subject of assay [12] is OVCAR-8 ovarian.
The test system of assay [13] is OVCAR-5 ovarian.
Assay [14] has as its system OVCAR-4 ovarian.
Assay [15] relates to SK-OV-3 ovarian.
Assay [16] has as its system IGROV1 ovarian.
Assay [17] has as its system HS 578T breast.
Assay [18] has as its system NCI/ADR-RES ovarian.
Assay [19] concerns OVCAR-3 ovarian.
For assay [20], the system named is A498 renal.

As to `Cc1cc(C)nc(SC2=C(Nc3cccc(Cl)c3C)C(=O)N(Cc3ccccc3)C2=O)n1`, the growth in assay [1] was 69.6% [30 µM]; in assay [2] it was 47.2% [30 µM]; in [3], 70.1% [30 µM]; in assay [4], 14.7% [30 µM]; in [5] it was 60.5% [30 µM]; in assay [6] it was 65.2% [30 µM]. Besides, the growth in assay [7] is 60.8% [30 µM]; in assay [8], 26.9% [30 µM]; in assay [9] it was 4.41% [30 µM] (active); in [10], 31.8% [30 µM]; in assay [11] it was 12.5% [30 µM]; in assay [12] it was 64.2% [30 µM]. Further, the growth in assay [13] was 81.8% [30 µM]; in [14] it was 49% [30 µM]; in assay [15] it was 91.6% [30 µM]; in assay [16], 73% [30 µM]; in assay [17] it was 60.7% [30 µM]; in assay [18], 52.1% [30 µM].
Turning to `C=CC(=O)Nc1cccc(-c2nc(SC)nc(Nc3ccccc3OC)c2C#N)c1`, the growth in assay [1] is 73.9%; in assay [2] it was 63.7%; in [3] it was 48.4%; in [4], 19.2%; in assay [5], 36.1%; in [6], 37.7%. For the same molecule, the growth in [7] is 56.6%; in assay [8], 40.8%; in assay [9], 33.4%; in assay [11] it was 29.7%; in assay [12] it was 34.5%; in [13], 42.9%. For the same molecule, the growth is -26.4% (active) in assay [14]; 91.8% in assay [15]; 69.3% in assay [16]; 23.4% in assay [19]; 16.8% in [17]; 29.3% in assay [18].
For the molecule `COc1cccc(NC(=O)c2sc3nc(C)c(C(C)=O)cc3c2N)c1`, the growth is 24.5% in assay [1]; 56.4% in assay [2]; 55.9% in [3]; 75.2% in [4]; 55.7% in assay [5]; 63.3% in [6]. Moreover, the growth in [20] was 17.2%; in assay [8] it was 51.6%; in assay [9], 44.9%; in assay [10], 19%; in [11], 52.2%; in assay [12], 63.5%. The growth in assay [13] was 112%; in [14], 63.7%; in assay [15] it was 25.2%; in assay [16] it was 59.7%; in assay [19], 17.8%; in [17] it was 43.3%. Further, the growth in assay [18] is 34.1%.
Turning to `CC(C)n1c(/C=C/[C@@H](O)C[C@@H](O)CC(=O)O)c(-c2ccc(F)cc2)c2ccccc21`, the growth in [1] was 15%; in assay [2], 52.7%; in assay [3] it was 36.4%; in [4] it was 44.7%; in assay [5], 88.7%; in assay [6], 10.3%. For the same molecule, the growth in assay [7] was -42.9% (active); in assay [8], 59.8%; in assay [9], 60.8%; in assay [11], 53.2%; in [12], 40.2%; in assay [13], 85.8%. Besides, the growth in assay [14] is 90.4%; in assay [15], 72.6%; in assay [16], 34.3%; in [19], 84.8%; in [17], 55.1%; in assay [18] it was 22.1%.
Consider `Clc1ccc2nc3nc4ccc[nH]c4cc3c2c1`, for which the growth was 88.5% in [1]; 68.2% in assay [2]; 90.8% in assay [3]; 78.4% in assay [4]; 43.1% in [5]; 85.9% in [6]. In addition, the growth in assay [20] is 109%; in assay [8], 71.4%; in assay [9] it was 80.5%; in [10], 39.6%; in [11] it was 65.5%; in [12], 87.4%. Moreover, the growth in assay [13] was 127%; in [14] it was 49.2%; in assay [15], 98.1%; in assay [16], 52.9%; in assay [19], 83.1%; in assay [17], 92.2%. Besides, the growth in assay [18] was 88.3%.
Turning to `O=C1NC(=Nc2ccc(O)cc2)S/C1=C\c1cccc(Cl)c1`, the growth in assay [1] is 109%; in assay [2], 84.2%; in assay [3], 82%; in assay [4], 42.5%; in assay [5], 97.3%; in [6], 84.5%. Moreover, the growth in [7] is 70%; in assay [8], 27.1%; in assay [9], 45.4%; in assay [10], 23.1%; in assay [11], 2.99% (active); in assay [12] it was 84.3%. Moreover, the growth was 110% in assay [13]; 90.3% in assay [14]; 77.1% in assay [15]; 65.7% in assay [16]; 30.1% in [19]; 63.1% in assay [17]. Further, in [18], the growth is 83.8%.
Consider `N#Cc1nnn(-c2ccc(S(N)(=O)=O)cc2)c1NCC(=O)c1ccccc1`, for which the growth in assay [1] is 97.8%; in assay [2], 90.9%; in assay [3], 97.1%; in assay [4], 78.9%; in [5], 107%; in assay [6], 99.5%. Further, the growth in assay [20] was 101%; in [8], 83.6%; in [9], 89.9%; in assay [10], 90.7%; in [11], 87.5%; in assay [12], 91.6%. Besides, the growth is 108% in assay [13]; 89.8% in [14]; 91.9% in [15]; 99.5% in assay [16]; 106% in assay [19]; 98.3% in [17]. Moreover, the growth in assay [18] was 105%.
For the molecule `COc1ccc(SC2c3cc(OC)c(OC)cc3Oc3nc(N)c(C#N)c(N)c32)cc1` (centres undefined), the growth was -26.3% (active) in assay [1]; -51.7% (active) in assay [2]; -90.6% (active) in assay [3]; -100% (active) in [4]; -49.6% (active) in [5]; -95.6% (active) in assay [6]. Further, the growth is -13.8% (active) in [20]; -37.2% (active) in assay [8]; -26.8% (active) in [9]; -36.2% (active) in [10]; -36.1% (active) in assay [11]; -85.4% (active) in assay [12]. In addition, the growth in assay [13] was -71.7% (active); in assay [14], -97.1% (active); in assay [15], -81.3% (active); in assay [16], -77.1% (active); in assay [19], -96.1% (active); in assay [17], -2.22% (active). For the same molecule, the growth in assay [18] is -16.3% (active).
